# According to the supplement of paper PMC8728848:
# The entries come from a sample that favours the strongest signals as a whole.
# What was measured:
# Assay in all cases: glycan array binding signal (z-score within array); higher = stronger binding
# Details in all cases: glycan notation: IUPAC condensed, linker removed
# Fuc(a1-2)Gal(b1-3)GalNAc = molecular target: Fuc(a1-2)Gal(b1-3)GalNAc
# In short: (§1)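 Negative Z-scores can be read as non-binding. The Z-score is calculated within each array and then averaged across arrays of one protein sequence at different concentrations or buffers and across linkers. Arrays, 3228 in all, were curated from the Consortium for Functional Glycomics database and kept only where the protein sequence was available.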
# [1] = molecular target: Fuc(a1-2)Gal(b1-3)GalNAc(b1-4)[Neu5Ac(a2-3)]Gal(b1-4)Glc
# In short: as §1
# [2] = molecular target: Fuc(a1-2)Gal(b1-3)GlcNAc(b1-3)[Neu5Ac(a2-6)Gal(b1-4)GlcNAc(b1-6)]Gal(b1-4)Glc
# In short: as §1
# [3] = molecular target: Fuc(a1-2)Gal(b1-3)GlcNAc6S
# In short: as §1
# [4] = molecular target: Fuc(a1-2)Gal(b1-3)[Fuc(a1-4)]GlcNAc
# In short: as §1
# [5] = molecular target: Fuc(a1-2)Gal(b1-3)[Fuc(a1-4)]GlcNAc(b1-2)Man(a1-3)[Fuc(a1-2)Gal(b1-3)[Fuc(a1-4)]GlcNAc(b1-2)Man(a1-3)]Man(b1-4)GlcNAc(b1-4)GlcNAc
# In short: as §1
# Fuc(a1-2)Gal(b1-4)Glc = molecular target: Fuc(a1-2)Gal(b1-4)Glc
# In short: as §1
# Fuc(a1-2)Gal(b1-4)Glc6S = molecular target: Fuc(a1-2)Gal(b1-4)Glc6S
# In short: as §1
# [6] = molecular target: Fuc(a1-2)Gal(b1-4)GlcNAc(b1-2)Man
# In short: as §1
# [7] = molecular target: Fuc(a1-2)Gal(b1-4)[Fuc(a1-3)]GlcNAc
# In short: as §1
# [8] = molecular target: Fuc(a1-2)[Gal(a1-3)]Gal(b1-4)[Fuc(a1-3)]Glc
# In short: as §1
# [9] = molecular target: Fuc(a1-2)[Gal(a1-3)]Gal(b1-4)[Fuc(a1-3)]GlcNAc
# In short: as §1
# [10] = molecular target: Fuc(a1-2)[GalNAc(a1-3)]Gal(b1-3)GlcNAc
# In short: as §1
# [11] = molecular target: Fuc(a1-2)[GalNAc(a1-3)]Gal(b1-3)GlcNAc(b1-2)Man(a1-3)[Fuc(a1-2)[GalNAc(a1-3)]Gal(b1-3)GlcNAc(b1-2)Man(a1-6)]Man(b1-4)GlcNAc(b1-4)GlcNAc
# In short: as §1
# [12] = molecular target: Fuc(a1-3)[Gal(b1-4)]GlcNAc(b1-3)GalNAc
# In short: as §1
# [13] = molecular target: Fuc(a1-3)[Gal3S(b1-4)]GlcNAc
# In short: as §1
# [14] = molecular target: Fuc(a1-3)[GalNAc(b1-4)]GlcNAc
# In short: as §1
# [15] = molecular target: Gal(a1-4)Gal(b1-3)GlcNAc(b1-2)Man(a1-3)[Gal(a1-4)Gal(b1-3)GlcNAc(b1-2)Man(a1-6)]Man(b1-4)GlcNAc(b1-4)GlcNAc
# In short: as §1
# Gal(a1-4)GlcNAc = molecular target: Gal(a1-4)GlcNAc
# In short: as §1
# Gal(b1-3)Gal = molecular target: Gal(b1-3)Gal
# In short: as §1
# Gal(b1-3)GalNAc = molecular target: Gal(b1-3)GalNAc
# In short: as §1
# [16] = molecular target: Gal(b1-3)GlcNAc(b1-2)Man(a1-3)[GlcNAc(b1-4)][Gal(b1-3)GlcNAc(b1-2)Man(a1-6)]Man(b1-4)GlcNAc(b1-4)GlcNAc
# In short: as §1
# [17] = molecular target: Gal(b1-3)GlcNAc(b1-3)Gal(b1-4)GlcNAc(b1-3)Gal(b1-4)GlcNAc(b1-2)[Gal(b1-3)GlcNAc(b1-3)Gal(b1-4)GlcNAc(b1-3)Gal(b1-4)GlcNAc(b1-6)]Man(a1-6)[Gal(b1-3)GlcNAc(b1-3)Gal(b1-4)GlcNAc(b1-3)Gal(b1-4)GlcNAc(b1-2)Man(a1-3)]Man(b1-4)GlcNAc(b1-4)[Fuc(a1-6)]GlcNAc
# In short: as §1
# [18] = molecular target: Gal(b1-3)GlcNAc(b1-3)GalNAc
# In short: as §1
# [19] = molecular target: Gal(b1-3)[Neu5Ac(a2-6)]GalNAc
# In short: as §1
# Gal(b1-4)Gal = molecular target: Gal(b1-4)Gal
# In short: as §1
# [20] = molecular target: Gal(b1-4)GlcNAc(b1-2)Man(a1-3)[Gal(b1-4)GlcNAc(b1-2)Man(a1-6)]Man(b1-4)GlcNAc(b1-4)[Fuc(a1-6)]GlcNAc
# In short: as §1
# [21] = molecular target: Gal(b1-4)GlcNAc(b1-2)Man(a1-3)[Man(a1-6)]Man(b1-4)GlcNAc(b1-4)GlcNAc
# In short: as §1
binder,measurement,setting,value
"SHCBP1-GST (Homo sapiens), Q8NEM2 (protein) MADGSLTGGGLEAAAMAPERMGWAVEQELASLEKGLFQDEDSCSDCSYRDKPGSSLQSFMPEGKTFFPEIFQTNQLLFYERFRAYQDYILADCKASEVQEFTAEFLEKVLEPSGWRAVWHTNVFKVLVEITDVDFAALKAVVRLAEPYLCDSQVSTFTMECMKELLDLKEHRLPLQELWVVFDDSGVFDQTALAIEHVRFFYQNIWRSWDEEEEDEYDYFVRCVEPRLRLHYDILEDRVPSGLIVDYHNLLSQCEESYRKFLNLRSSLSNCNSDSEQENISMVEGLKLYSEMEQLKQKLKLIENPLLRYVFGYQKNSNIQAKGVRSSGQKITHVVSSTMMAGLLRSLLTDRLCQEPGEEEREIQFHSDPLSAINACFEGDTVIVCPGHYVVHGTFSIADSIELEGYGLPDDIVIEKRGKGDTFVDCTGADIKISGIKFVQHDAVEGILIVHRGKTTLENCVLQCETTGVTVRTSAEFLMKNSDLYGAKGAGIEIYPGSQCTLSDNGIHHCKEGILIKDFLDEHYDIPKISMVNNIIHNNEGYGVVLVKPTIFSDLQENAEDGTEENKALKIQTSGEPDVAERVDLEELIECATGKMELCARTDPSEQVEGNCEIVNELIAASTQKGQIKKKRLSELGITQADDNLMSQEMFVGIVGNQFKWNGKGSFGTFLF",glycan array binding signal (z-score),Fuc(a1-2)Gal(b1-3)GalNAc,-0.317
same,glycan array binding signal (z-score),[1],-0.821
same,glycan array binding signal (z-score),[2],-0.751
same,glycan array binding signal (z-score),[3],-0.806
same,glycan array binding signal (z-score),[4],0.085
same,glycan array binding signal (z-score),[5],0.999
same,glycan array binding signal (z-score),Fuc(a1-2)Gal(b1-4)Glc,-0.192
same,glycan array binding signal (z-score),Fuc(a1-2)Gal(b1-4)Glc6S,-0.251
same,glycan array binding signal (z-score),[6],-0.583
same,glycan array binding signal (z-score),[7],-0.113
same,glycan array binding signal (z-score),[8],-0.299
same,glycan array binding signal (z-score),[9],0.298
same,glycan array binding signal (z-score),[10],-0.199
same,glycan array binding signal (z-score),[11],-0.355
same,glycan array binding signal (z-score),[12],2.35
same,glycan array binding signal (z-score),[13],-0.161
same,glycan array binding signal (z-score),[14],0.35
same,glycan array binding signal (z-score),[15],4.1
same,glycan array binding signal (z-score),Gal(a1-4)GlcNAc,-0.477
same,glycan array binding signal (z-score),Gal(b1-3)Gal,0.702
same,glycan array binding signal (z-score),Gal(b1-3)GalNAc,-0.251
same,glycan array binding signal (z-score),[16],2.98
same,glycan array binding signal (z-score),[17],3.45
same,glycan array binding signal (z-score),[18],0.539
same,glycan array binding signal (z-score),[19],-1.01
same,glycan array binding signal (z-score),Gal(b1-4)Gal,-0.879
same,glycan array binding signal (z-score),[20],0.409
same,glycan array binding signal (z-score),[21],0.6
